NPC1 promoter act – activates the NPC1 promoter. 320,000 compounds, 2.4% hits. Potency, µM (doses to about 9.22 µM), without a hit: at the top dose activation, usual class: activators. AID 485313. Huh7 NPC1 promoter luciferase reporter, 24 h; further: % of control where 0% means no effect; nearly all actives have a fitted effect of over 60% in size
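Luminescence from an NPC1 promoter-driven luciferase reporter in stably transfected Huh7 cells was measured after 24 h compound treatment at 37 °C, followed by 10 min ambient incubation with luciferase detection reagent.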
SMN2 splice up – increases expression of the SMN2 splice variant; Potency, µM (series often up to 46.1 µM), for the others: top-dose activity change, positive = activation, actives largely listed as activators; 210,000 compounds, 2.8% hits; AID 1458; HEK293 SMN2-luciferase splicing reporter, luminescence, 30-36 h; further: % of control where 0% means no effect; nearly all actives have a fitted effect of over 55% in size
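HEK293 cells carry an SMN2 […]–luciferase reporter in which exon 7 inclusion puts luciferase in frame. Cells were plated 10-12 h before compound addition, then incubated 30-36 h at 37C. ONE-Glo luminescence was read; sodium butyrate at 4.5 mM final served as control.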
FLuc modulator – firefly luciferase modulation, counter-screen for miR-21 project. P08659. purified FLuc, Km substrates, luminescence inhibition. Potency, µM (titrated, usually from 57.5 µM), for inactives: top-dose activity change, negative = inhibition, actives largely listed as inhibitors. 360,000 compounds, 6.9% hits;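 further: plate controls were vehicle for no effect and reference inhibitor for full effect; nearly all actives have a fitted effect of over 55% in size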
Target sequence (P08659 whole entry, looked up): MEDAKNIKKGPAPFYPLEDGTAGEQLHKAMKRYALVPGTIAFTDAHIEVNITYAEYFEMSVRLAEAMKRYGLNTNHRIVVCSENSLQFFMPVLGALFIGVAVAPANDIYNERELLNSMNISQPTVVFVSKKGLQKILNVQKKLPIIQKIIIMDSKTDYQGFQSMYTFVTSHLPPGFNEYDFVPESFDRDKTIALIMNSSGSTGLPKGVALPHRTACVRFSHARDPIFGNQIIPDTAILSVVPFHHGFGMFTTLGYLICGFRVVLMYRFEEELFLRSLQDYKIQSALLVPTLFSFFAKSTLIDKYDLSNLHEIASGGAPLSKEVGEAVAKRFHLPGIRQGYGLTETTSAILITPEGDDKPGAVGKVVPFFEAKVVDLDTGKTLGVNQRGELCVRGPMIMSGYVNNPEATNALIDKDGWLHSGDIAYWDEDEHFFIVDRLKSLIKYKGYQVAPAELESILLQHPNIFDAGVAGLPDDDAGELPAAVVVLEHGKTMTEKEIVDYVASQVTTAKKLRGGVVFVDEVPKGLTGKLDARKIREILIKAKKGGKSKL
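Purified P. pyralis luciferase, 10 nM final, with Km-level 10 uM D-luciferin and 10 uM ATP in 50 mM Tris acetate pH 7.5, 10 mM Mg acetate, 0.01% Tween-20, 0.05% BSA; 6-point qHTS titration about 60 µM downward; luminescence read.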
ELG1 genotox – inducers of genotoxicity in HEK293T ELG1-luciferase cells | HEK293T ELG1-luciferase reporter, luminescence, 16 h | Potency, µM (doses to about 46 µM), without a hit: at the top dose activity change, positive = activation, hits mostly activators | 330,000 compounds, 1.3% hits; further: % of control where 0% means no effect; nearly all actives have a fitted effect of over 60% in size
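Cells (2,000/well) expressing the ELG1-luciferase fusion are dosed by pin tool and kept 16 hr at 37 °C, 5% CO2. Signal comes from ONE-Glo luciferase reagent after 30 min at room temperature.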
Rab9 promoter act – activates the Rab9 promoter; AID 485297; Huh7 Rab9 promoter-luciferase reporter, luminescence, 24 h; Potency, µM (highest dose often 9.22 µM), inactives show top-dose activation, negative = inhibition, hits mostly activators; 320,000 compounds, 2.8% hits; further: % of control where 0% means no effect; nearly all actives have a fitted effect of over 60% in size
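Cell-based reporter: Huh7 stable for Rab9 promoter-driven luciferase, plated in reduced-serum medium with 10% FBS at 1500 cells/well, compound-treated 24 h at 37 °C, luminescence read after 10 min reagent.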
ELG1 repair inh – inhibitors of ELG1-dependent DNA repair in HEK293T cells; Potency, µM (doses to about 46.1 µM), for inactives: at the highest dose activity change, negative = inhibition, hits mostly inhibitors; AID 504467; 330,000 compounds, 2.3% hits; HEK293T ELG1-luciferase reporter, luminescence, 16 h; DNA damage induced by 5-fluorouridine; further: on the % scale 0 is the no-effect control and ±100 the full control effect; nearly all actives have a fitted effect of over 55% in size
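Reporter activity after DNA damage by 5-fluorouridine is monitored. Compound-treated cells incubate 16 hr at 37 °C, then ONE-Glo is added for 30 min before luminescence reading.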
* hit, by the source's call; ? = inconclusive; . = no result shown; [ ] = another dose, or the depositor's remark. Sampled rows, rich in hits. Any-hit rate of the full collection: about 9.2%. The call rests on the fitted dose curve; in most records, active means well fitted curve in the direction sought with a large enough effect; inconclusive means small, poorly fitted or top-dose-only effect, or another doubt; inactive means no such curve, though single readings can be large; an effect the other way counts as inactive or inconclusive. Potency means the concentration at half of the fitted maximal effect.

SMILES	NPC1 promoter act	SMN2 splice up	FLuc modulator	ELG1 genotox	Rab9 promoter act	ELG1 repair inh
N#C/C(=C/c1cccnc1)c1ccccc1	4%	.	-16%	4%	3%	0%
Nc1nc(SCC(=O)Nc2ccccc2)nc2nc3c(cc12)CCCC3	10%	?	?	3%	22%	?
CCOC(=O)c1[nH]c(C)c(CCC(=O)Nc2cccc(C(F)(F)F)c2)c1C	.	.	4%	.	.	.
O=C1NN(c2ccc(Cl)cc2)C(=O)/C1=C\c1ccc(-c2cccc(C(=O)O)c2)o1	7%	26%	17µM*	15%	14%	?
Cc1sc(NC(=O)c2ccco2)c(CN2CCN(Cc3ccccc3)CC2)c1C	-3%	-40%	?	-14%	2%	13µM*
Cc1ccc2c(=O)c(C(=O)c3cccc(Cl)c3)cn(CC(=O)NC3CCCCC3)c2n1	.	.	-5%	.	.	.
Cc1ccc(-n2c(C)cc(C3=NNC(=NC4CC4)SC3)c2C)cc1C	1.6µM*	?	1.3µM*	?	0.56µM*	?
COc1cccc(NC(=O)CSC2=Nc3ccccc3C3=NC(CC(=O)NCCc4ccccc4)C(=O)N23)c1 (stereo unspecified)	.	.	-9%	.	.	.
Cc1ccccc1OCc1nc(-c2ccc(NC(=O)c3ccc4c(c3)OCO4)cc2)no1	19%	-8%	?	9%	4%	?
Cc1cc(C)c(C(=O)CN2C(=O)NC3(CCCCC3)C2=O)cc1C	16%	22%	-3%	11%	?	?
CCC(=O)c1ccc(N2CCCCCC2)c(F)c1	28%	10%	21µM*	?	22%	?
O=C(/C=C/c1ccc(-c2cccc([N+](=O)[O-])c2)o1)N1CCOCC1	?	.	?	?	4µM*	?
C=CCOc1ccc(/C=C/C(=O)OCC(=O)N(C)C2CCS(=O)(=O)C2)cc1 (stereo unspecified)	-5%	.	?	0%	-2%	-3%
C[C@H](CCC(=O)NCC(=O)O)C1CC[C@H]2C3CC[C@@H]4C[C@H](O)CC[C@]4(C)C3C[C@H](O)[C@]12C (stereo partly specified)	.	3%	.	.	.	.
CCOc1ccc(CNC(=O)c2sc3nc(C)cc(C)c3c2-n2cccc2)cc1	.	.	-3%	.	.	.
COc1ccc([C@@H]2CC(=O)c3c(O)cc(O[C@H]4O[C@@H](CO[C@H]5O[C@@H](C)[C@@H](O)[C@@H](O)[C@@H]5O)[C@@H](O)[C@@H](O)[C@@H]4O)cc3O2)cc1O	.	3%[20.6 µM]	.	.	.	.
CCCc1cc(=O)n2c([nH]c3ccccc32)c1C#N	20%	-3%	6.7µM*	1%	?	?
CC1(C)OC(=O)C(=Cc2ccc(-c3ccc(S(N)(=O)=O)cc3)o2)C(=O)O1	-4%	4%	11µM*	?	1%	?
CCc1ccc(OCc2cnc(Cl)s2)cc1	18%	10%	21µM*	?	23%	?
CC1=CN2C(=N)/C(=C/c3ccc([N+](=O)[O-])o3)C(=O)N=C2S1	-30%	-39%	13µM*	-14%	-54%	?
N/C(=N\OC(=O)CSc1ccccc1)c1ccc([N+](=O)[O-])cc1	12%	?	19µM*	?	13%	?
O=C(Nc1cc(Cl)ccn1)C1CCN(S(=O)(=O)c2cccs2)CC1	-11%	-83%	-1%	-8%	-17%	8.2µM*
O=C(CN1C(=O)CNC1=O)Nc1cc(Cl)cc(Cl)c1	.	.	.	0%	.	8%
COCCn1c(SCC(=O)c2[nH]c(C)c(C(C)=O)c2C)nc2ccccc21	-3%	-12%	-1%	-2%	1%	26µM*
CCN(CC)c1nc2c(c(=O)[nH]c(=O)n2C)n1CCOc1ccccc1	2%	.	-10%	7%	-5%	-16%
CCN(CC)Cc1ccc(NC(=O)c2sc3cc(Cl)ccc3c2Cl)cc1	9%	.	?	5%	4%	33%
